PubChem BioAssay (Tox21)
Records with an inconclusive call do not appear. Activity calls are given as the source filed them. The call rests on the fitted dose curve; in most records, active means well fitted curve in the direction sought with a large enough effect in the repeat runs; inconclusive means weak or mixed curves; inactive means no such curve, though single readings can be large; an effect the other way counts as inactive or inconclusive.

How the values were obtained:
[1] = Human pregnane X receptor (PXR) small molecule agonists, qHTS cell viability counter screen (AID 1346977); further: nearly all actives have a fitted effect of over 50% in size
Outline: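 PXR-Luc HepG2, 2,000 cells/well, 5% charcoal-stripped FBS; 5hr settle; cpd 24hr, 37C/5% CO2; CellTiter-Fluor at 23hr, read 1hr later (fluorescence).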

[2] = Caspase-3/7 induction in HepG2 cells by small molecules, qHTS assay (AID 1346978); further: nearly all actives have a fitted effect of over 15% in size
Outline: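 Wild-type HepG2 cells (2,000/well) were settled 5 h at 37 C, 5% CO2, then exposed to compounds in DMSO for 17 h. Caspase-3/7 activity was read by luminescence 30 min after adding Caspase-Glo 3/7 reagent at room temperature.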

[3] = Caspase-3/7 induction in CHO-K1 cells by small molecules, qHTS cell viability counter screen (AID 1346979); further: nearly all actives have a fitted effect of over 35% in size
Outline: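 Cells (CHO-K1, wild type) are plated at 1,500 per well and incubated 5hr. Test compounds in DMSO are then pinned in, followed by 16hr at 37C and 5% CO2. Viability is read by CellTiter-Fluor fluorescence after 1hr.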

[4] = Caspase-3/7 induction in CHO-K1 cells by small molecules, qHTS assay (AID 1346980); further: nearly all actives have a fitted effect of over 15% in size
Outline: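 Wild-type cells were seeded at 1,500 per well and settled 5 hr at 37 C, 5% CO2, then exposed to DMSO-dissolved compounds for 17 hr. Caspase-Glo 3/7 reagent was added, and luminescence was read after 30min at room temperature.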

[5] = Caspase-3/7 induction in HepG2 cells by small molecules, qHTS cell viability counter screen (AID 1346981); further: series mostly up to about 92 µM; nearly all actives have a fitted effect of over 30% in size
Outline: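 After a 5-hr attachment period at 37 C and 5% CO2, wild-type HepG2 cells received compounds in DMSO. Sixteen hours later CellTiter-Fluor was dispensed and the fluorescent signal quantified after a further hour.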

[6] = target: Nuclear receptor subfamily 1 group I member 2 (Homo sapiens) (UniProt O75469); assay: Human pregnane X receptor (PXR) small molecule agonists, qHTS assay (AID 1346982); further: nearly all actives have a fitted effect of over 35% in size; further: potency means the concentration at half of the fitted maximal effect
Sequence of Nuclear receptor subfamily 1 group I member 2 (Homo sapiens) (O75469 whole entry, looked up): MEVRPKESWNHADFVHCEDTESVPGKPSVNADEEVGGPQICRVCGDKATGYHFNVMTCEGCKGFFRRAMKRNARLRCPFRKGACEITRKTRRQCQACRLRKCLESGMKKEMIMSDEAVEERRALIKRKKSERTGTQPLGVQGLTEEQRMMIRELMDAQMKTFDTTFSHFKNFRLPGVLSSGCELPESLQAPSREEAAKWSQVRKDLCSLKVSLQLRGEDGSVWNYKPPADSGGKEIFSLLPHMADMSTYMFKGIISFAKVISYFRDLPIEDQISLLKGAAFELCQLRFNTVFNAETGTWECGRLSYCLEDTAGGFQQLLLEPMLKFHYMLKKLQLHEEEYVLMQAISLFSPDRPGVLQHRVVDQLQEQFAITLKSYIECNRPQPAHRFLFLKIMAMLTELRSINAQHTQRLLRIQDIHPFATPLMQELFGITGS
Outline: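 Tox21 qHTS; PXR-Luc HepG2; compounds pinned from DMSO; 24 hr, 37 C; ONE-Glo luciferase detection, 30 min room temperature.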

[7] = target: Nuclear receptor subfamily 1 group I member 2 (Rattus norvegicus) (UniProt Q9R1A7); assay: Rat pregnane X receptor (rPXR) activation by small molecules, qHTS assay (AID 1346983); settings: rPXR luciferase reporter cells, One-Glo luminescence, 24 h; hits give high values; further: nearly all actives have a fitted effect of over 20% in size
Sequence of Nuclear receptor subfamily 1 group I member 2 (Rattus norvegicus) (Q9R1A7 whole entry, looked up): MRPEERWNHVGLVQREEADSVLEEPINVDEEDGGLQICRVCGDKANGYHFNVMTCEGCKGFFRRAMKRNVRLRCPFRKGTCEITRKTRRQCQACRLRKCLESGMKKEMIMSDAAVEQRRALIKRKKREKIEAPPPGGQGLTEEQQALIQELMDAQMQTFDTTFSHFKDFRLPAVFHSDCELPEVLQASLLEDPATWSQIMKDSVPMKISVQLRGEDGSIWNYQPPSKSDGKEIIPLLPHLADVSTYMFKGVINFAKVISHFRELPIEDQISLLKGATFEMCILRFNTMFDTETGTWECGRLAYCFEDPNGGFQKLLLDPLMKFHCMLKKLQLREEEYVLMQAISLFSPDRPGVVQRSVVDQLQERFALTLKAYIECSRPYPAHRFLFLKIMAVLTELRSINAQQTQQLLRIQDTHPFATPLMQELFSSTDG
Outline: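 Cell-based rPXR luciferase reporter assay, 2,000 cells per well, rested 5hr at 37 C before compound addition in DMSO, then 24 hr at 37 C. One-Glo reagent was added and luminescence read after 30 min at room temperature.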

[8] = target: Nuclear receptor subfamily 1 group I member 2 (Homo sapiens) (UniProt O75469); assay: CYP3A4 induction through human pregnane X receptor (PXR) by small molecules, qHTS assay (AID 1346984); further: nearly all actives have a fitted effect of over 40% in size
Outline: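 Cells (DPX-2; HepG2 with PXR element plus CYP3A4-promoter luciferase) settled 5hr, then were treated 24hr at 37C. A 3hr, 3uM-final Luciferin-IPA step preceded luminescence measurement with One-Glo.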

[9] = target: Nuclear receptor subfamily 1 group I member 2 (Homo sapiens) (UniProt O75469); assay: Human pregnane X receptor (PXR) activation by small molecules, qHTS assay (AID 1346985); further: nearly all actives have a fitted effect of over 40% in size
Outline: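 DPX-2 cells (HepG2 co-transfected with a PXR response element and a CYP3A4-promoter luciferase construct) were seeded at 2,000 per well, rested 5 hr at 37C, then exposed to DMSO-dissolved compounds for 24 hr. Activation was read as luciferase luminescence.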
On the % scale 0 is the no-effect control and ±100 the full control effect.

N[C@@H](COP(=O)(O)O)C(=O)O
inactive: activity change, negative = cytotoxicity [1] 17.9% [at 19 µM] | caspase activation [2] 0.675% [at 19 µM] | activity change, negative = cytotoxicity [3] 4.45% [at 19 µM] | caspase-3/7 activation [4] 0.116% [at 19 µM] | activity change, negative = cytotoxicity [5] 5.73% [at 19 µM] | activation [6] 9.49% [at 19 µM] | max activation [7] -0.35% | Potency [8] | Potency [9]

Oc1ccccc1-c1nnco1
inactive: Potency [1] | Potency [2] | Potency [3] | outcome [4] | Potency [5] | Potency [6]

CNC(=O)[C@H]1O[C@@H](n2cnc3c(NCc4cc(Cl)ccc4OCc4cc(C)no4)ncnc32)[C@H](O)[C@@H]1N
inactive: Potency [1] | Potency [2] | Potency [3] | outcome [4] | Potency [5] | Potency [6]

CC(S)C(=O)NCC(=O)O (stereo not drawn)
inactive: Potency [1] | Potency [2] | Potency [3] | outcome [4] | Potency [5] | Potency [6] | max activation [7] -1.79% | Potency [8] | Potency [9]

COP(=O)(OC)OC(c1ccc(Cl)cc1)P(=O)(OC)OC (stereo not drawn)
inactive: Potency [1] | Potency [2] | Potency [3] | outcome [4] | Potency [5] | Potency [6] | max activation [7] 4.37% | Potency [8] | Potency [9]

CCCCCCCC/C=C\CCCCCCCC(=O)OCCCC
inactive: activity change, negative = cytotoxicity [1] 1.78% [at 19 µM] | caspase activation [2] 0.919% [at 19 µM] | activity change, negative = cytotoxicity [3] 3.24% [at 19 µM] | caspase-3/7 activation [4] -0.343% [at 19 µM] | activity change, negative = cytotoxicity [5] 2.37% [at 19 µM] | activation [6] 3.05% [at 19 µM]

On1nnc2ccccc21
inactive: Potency [1] | Potency [2] | Potency [3] | outcome [4] | Potency [5] | Potency [6]

CC(=O)/C=C/C1C(C)=CCC(C)C1(C)C (stereo not drawn)
inactive: Potency [1] | Potency [2] | Potency [3] | outcome [4] | Potency [5]
active: Potency [6] 19.3 µM

CN(C)C(=O)CNC(=O)Cc1ccccc1
inactive: Potency [1] | Potency [2] | Potency [3] | outcome [4] | Potency [5] | Potency [6]

COCCOCCOCCOCCOCCO
inactive: Potency [1] | Potency [2] | Potency [3] | outcome [4] | Potency [5] | Potency [6]

CCC(C)(CCC(C)C)C(=O)O (stereo not drawn)
inactive: Potency [1] | Potency [2] | Potency [3] | outcome [4] | Potency [5] | Potency [6]

CN1CCN(CC(=O)N2c3ccccc3C(=O)Nc3cccnc32)CC1
inactive: activity change, negative = cytotoxicity [1] 5.67% [at 8.39 µM] | caspase activation [2] -1.35% [at 8.39 µM] | activity change, negative = cytotoxicity [3] 7.7% [at 8.39 µM] | caspase-3/7 activation [4] 0.448% [at 8.39 µM] | activity change, negative = cytotoxicity [5] -1.47% [at 8.39 µM] | activation [6] -11.1% [at 8.39 µM]

CN=C(NC#N)Nc1ccc(C2=NNC(=O)CC2C)cc1 (stereo not drawn)
inactive: Potency [1] | Potency [2] | Potency [3] | outcome [4] | Potency [5] | Potency [6]

COCCOCCOCCOCCO
inactive: Potency [1] | Potency [2] | Potency [3] | outcome [4] | Potency [5] | Potency [6]

O=C(OCc1ccccc1)C(=O)OCc1ccccc1
inactive: Potency [1] | Potency [2] | Potency [3] | outcome [4] | Potency [5] | Potency [6]

COc1ccc2nc(SCc3ncc(C)c(OC)c3C)[nH]c2c1
inactive: Potency [1] | Potency [2] | Potency [3] | outcome [4] | Potency [5]
active: Potency [6] 23.7 µM

CCCCNC1CC(C)(C)NC(C)(C)C1
inactive: Potency [1] | Potency [2] | Potency [3] | outcome [4] | Potency [5] | Potency [6]

COc1ccc(OC)c(Cl)c1
inactive: Potency [1] | Potency [2] | Potency [3] | outcome [4] | Potency [5] | Potency [6]

CC(CC=O)CCCC(C)(C)O (stereo not drawn)
inactive: Potency [1] | Potency [2] | Potency [3] | outcome [4] | Potency [5] | Potency [6] | max activation [7] -1.75% | Potency [8] | Potency [9]

O=S(=O)(O)c1ccc2cc(O)c(S(=O)(=O)O)cc2c1
inactive: Potency [1] | Potency [2] | Potency [3] | outcome [4] | Potency [5] | Potency [6]

CN(CCOc1ccc(NS(C)(=O)=O)cc1)CCc1ccc(NS(C)(=O)=O)cc1
inactive: Potency [1] | Potency [2] | Potency [3] | outcome [4] | Potency [5] | Potency [6] | max activation [7] -6.17% | Potency [8]

c1ccc2nccnc2c1
inactive: Potency [1] | Potency [2] | Potency [3] | outcome [4] | Potency [5] | Potency [6]

CC(C)(C)c1nnc(NS(=O)(=O)c2ccc(N)cc2)s1
inactive: Potency [1] | Potency [2] | Potency [3] | outcome [4] | Potency [5] | Potency [6]

Cc1ccccc1OCC(O)CO (stereo not drawn)
inactive: Potency [1] | Potency [2] | Potency [3] | outcome [4] | Potency [5] | max activation [7] -0.0648%

C=C1CC/C=C(\C)CC[C@@H]2[C@@H]1CC2(C)C
inactive: Potency [1] | Potency [2] | Potency [3] | outcome [4] | Potency [5] | Potency [6]

CCOC(=O)/C=C/c1ccccc1
inactive: Potency [1] | Potency [2] | Potency [3] | outcome [4] | Potency [5] | Potency [6]

Cc1ccc2ccc(Cl)cc2n1
inactive: Potency [1] | Potency [2] | Potency [3] | outcome [4] | Potency [5] | Potency [6]

O=C(OCC1(COC(=O)c2cccnc2)CCCC(COC(=O)c2cccnc2)(COC(=O)c2cccnc2)C1O)c1cccnc1
inactive: Potency [1] | Potency [2] | Potency [3] | outcome [4] | Potency [5] | Potency [6]

CC(C)c1ccc2cc(C(C)C)ccc2c1
active: Potency [6] 61.1 µM
inactive: Potency [1] | Potency [2] | Potency [3] | outcome [4] | Potency [5]

CC(N)C(=O)OC(C)(C)Cc1ccc(Cl)cc1 (stereo not drawn)
inactive: Potency [1] | Potency [2] | Potency [3] | Potency [5] | Potency [6]

Cc1ccccc1N=O
inactive: Potency [1] | Potency [3] | outcome [4] | Potency [5] | Potency [6]
